From PubChem BioAssay (Tox21) come the findings set out here.

Molecules are shown by their SMILES. Inconclusive results are not listed. Where a call stands in place of a potency, no number is given. Active and inactive are the calls of the source. Calls come from the whole dose curve; as a rule, active = well fitted cell-killing curve with a large enough effect in the repeat runs; inconclusive = weak or mixed curves, or effect the other way; inactive = no such curve, though single readings can be large or run the other way.
Potency is the fitted concentration of half-maximal effect.

A short description of the assay: qHTS assay to identify small molecule antagonists of the vitamin D receptor (VDR) signaling pathway - cell viability counter screen (AID 743225). Note: nearly all actives have a fitted effect of over 50% in size. The note with it: VDR-bla HEK293T viability, CellTiter-Glo luminescence, 16 h; series mostly up to 61 µM; viability change, negative = cytotoxic: at the top concentration. The source says:
U.S. Tox21 Program National Center for Advancing Translational Sciences [NCATS] NIH Chemical Genomics Center [NCGC] U.S. Environmental Protection Agency [EPA] National Institutes of Environmental Health Sciences [NIEHS] National Toxicology Program [NTP] U.S. Food and Drug Administration [FDA] Tox21 Assay Overview: The vitamin D receptor (VDR), a member of nuclear hormone receptor superfamily, plays a critical role in calcium homeostasis and bone metabolism. It is also involved in cell differentiation and growth, and thrombogenicity. To identify the compounds that inhibit VDR signaling, the VDR-UAS-bla HEK 293T cell line (Invitrogen, Carlsbad, CA, USA) containing a beta-lactamase reporter gene under the control of an upstream activator sequence (UAS) was used to screen the Tox21 10K compound library. The cytotoxicity of the Tox21 compound library against the VDR-bla cell line was tested in parallel by measuring the cell viability using CellTiter-Glo assay (Promega, Madison, WI) in the same wells.
Tox21 Assay Protocol Summary: VDR-bla cells were dispensed at 2,000 cells/5 uL of assay medium per well into black wall/clear-bottom 1536-well plates using a Multidrop Combi (Thermo Fisher Scientific, Waltham, MA) dispenser. After the assay plates were incubated at a 37C and 5% CO2 for 4 h, 23 nL of compounds dissolved in DMSO, positive controls or DMSO only was transferred to the assay plate by a Pintool station (Kalypsys, San Diego, CA), followed by addition of 1 uL of 1-alpha, 25-Dihydroxy Vitamin D3 (3 nM, final concentration in the wells) using a Bioraptr Flying Reagent Dispenser (FRD) workstation (Beckman Coulter, Indianapolis, IN). The plates were incubated at 37C and 5% CO2 for 16 h, and then 1 uL of LiveBLAzerTM B/G FRET substrate was added using a Bioraptr FRD. The plates were incubated at room temperature for 2 h and fluorescence intensity was measured by an Envision plate reader (PerkinElmer, Shelton, CT). For cell viability readout that measures cytotoxicity, 3 ul/well of CellTiter-Glo reagent was added into the assay plates using a Bioraptr FRD. After 30 min incubation at room temperature, the luminescence intensity in the plates was measured using a ViewLux plate reader (PerkinElmer).
On the technique in general: Quantitative high-throughput screening tests each substance at several concentrations.
`O=C=Nc1ccc(Cc2ccc(N=C=O)cc2)cc1`: the Potency entry was “inactive”.
Take `CC(=O)C1(C)CC2=C(CCCC2(C)C)CC1C` (stereo not given): the Potency entry is “inactive”.
Turning to `OC1CCCCCCCCCCC1`, the Potency result was “inactive”.
Take `c1ccc2sc(SSN3CCOCC3)nc2c1`: the Potency result was “inactive”.
In the case of `O=C1c2cccc(O)c2C(=O)c2c(O)cccc21`, the Potency entry is “inactive”.
Still for that read-out and setting: to `CNCCCC12CCC(c3ccccc31)c1ccccc12` belongs 15.5 µM (active); to `OC[C@H]1O[C@@H]2O[C@H]3[C@H](O)[C@@H](O)[C@@H](O[C@H]4[C@H](O)[C@@H](O)[C@@H](O[C@H]5[C@H](O)[C@@H](O)[C@@H](O[C@H]6[C@H](O)[C@@H](O)[C@@H](O[C@H]7[C@H](O)[C@@H](O)[C@@H](O[C@H]8[C@H](O)[C@@H](O)[C@@H](O[C@H]1[C@H](O)[C@H]2O)O[C@@H]8CO)O[C@@H]7CO)O[C@@H]6CO)O[C@@H]5CO)O[C@@H]4CO)O[C@@H]3CO`, “inactive”.
Still for that read-out and setting: to `COC(C)COC(C)COC(C)CO` (stereo not given) belongs “inactive”; to `CC(=O)CC/C=C(\C)CCC=C(C)C`, “inactive”; to `COc1c(Cl)c(Cl)c(Cl)c(Cl)c1Cl`, “inactive”.
Take `O=C(OCc1ccccc1)c1ccccc1O`: the “viability change, negative = cytotoxic” value is -0.393% (inactive).
For the compound `CC(C)=CCCC(C)CCO` (stereo not given), the Potency result was “inactive”.
As for `Cc1c(C(N)=O)cc([N+](=O)[O-])cc1[N+](=O)[O-]`, the Potency entry was “inactive”.
Turning to `Cc1ccc(C)c(O)c1C`, the Potency entry was “inactive”.
As for `C#C[C@]1(O)CC[C@H]2[C@@H]3CCc4cc(OC)ccc4[C@H]3CC[C@@]21C`, the “viability change, negative = cytotoxic” value is -18% (inactive).
Turning to `c1cc(-c2ccncc2)ccn1`, the Potency result is “inactive”.
For the compound `S=C(NC1CCCCC1)NC1CCCCC1`, the Potency result is “inactive”.
`Oc1ccc(O)cc1`: the Potency result is “inactive”.
The same measure, in the same setting: under `Clc1nc(Cl)c(Cl)c(Cl)c1Cl` stands “inactive”; under `CCCCCCCCCCCO`, “inactive”; under `C=C(C)C(=O)OCCOC(=O)C(=C)C`, “inactive”.
Consider `O=C(c1ccccc1)c1ccc(O)cc1O`, for which the Potency result was “inactive”.
Consider `Cc1cccc([N+](=O)[O-])c1C`, for which the Potency result was “inactive”.
The same measure, in the same setting: to `CCCC(=O)O` belongs “inactive”; to `CCCCOCCOCCOCCO`, “inactive”.
For the compound `Nc1ccccc1N`, the “viability change, negative = cytotoxic” value is 4.43% [at 78.8 µM] (inactive).
With `c1ccc2cc(Nc3ccc(Nc4ccc5ccccc5c4)cc3)ccc2c1`, the Potency result was “inactive”.
Still for that read-out and setting: under `O=C(/C=C/C=C/c1ccc2c(c1)OCO2)N1CCCCC1` stands “inactive”.
The same measure, in the same setting: under `c1ccc2c(c1)Oc1ccccc1S2` stands “inactive”.
Consider `COC(=O)c1ccccc1`, for which the “viability change, negative = cytotoxic” value was -1.57% (inactive).
On to `CCCCC(CC)COC(=O)c1ccc(N(C)C)cc1` (stereo not given), for which the Potency result is “inactive”.
Still for that read-out and setting: to `C[C@]12CC[C@H]3[C@@H](CCC4=CC(=O)CC[C@@]43C)[C@@H]1CC[C@@H]2C(=O)CO` belongs “inactive”.
The same measure, in the same setting: to `O=CCCCC=O` belongs “inactive”.
On to `CCCCC(CC)COCC1CO1` (stereo not given), for which the “viability change, negative = cytotoxic” value was 1.47% (inactive).
`CC(C)=CCC/C(C)=C\CO`: the “viability change, negative = cytotoxic” value is 12.8% (inactive).
As to `CN(C)c1nc(N(C)C)nc(N(C)C)n1`, the Potency result was “inactive”.
As to `O=C(Nc1ccc(Cl)cc1)Nc1ccc(Cl)c(Cl)c1`, the “viability change, negative = cytotoxic” value is -9.7% (inactive).
As to `CCOC(=O)C(C#N)=C(c1ccccc1)c1ccccc1`, the Potency entry is “inactive”.
The same measure, in the same setting: to `Cc1cccc(C(=O)O)c1` belongs “inactive”; to `O=S(=O)(O)c1ccc(O)cc1`, “inactive”.
